In the experiment the target is AMP-activated protein kinase, AMPK (Homo sapiens) (UniProt P54646+O43741+P54619+Q9UGJ0+Q9Y478+Q13131+Q9UGI9). Put plainly: AMP-dependent Kinase enzyme assay. An in vitro enzyme assay that detects ADP turnover that is directly proportional to AMPK activity. This uses naive AMPK that is activated during the assay with MK-8722. It is filed as functional. Details: scale not given: direction of the effect not stated beside the values. As to conditions: 30 µM.
On to `CC(C)c1nc(CSc2nnc(C3CC3)n2CC(N)=O)no1`, for which the Percent Effect is -5.73%. Then `CCNc1ncc(C(=O)NCc2csc(-c3cnccn3)n2)cn1`, with -2.88%; and `Cc1nn(C)c(C)c1CCC(=O)NCC1(C(N)=O)CCOCC1`, with 1.16%.

`COc1nccc(N2CC[C@@H](N3CCC(O)CC3)[C@H](O)C2)c1C#N`: the Percent Effect stood at 5.62%. Then `CCC1COCCN1C(=O)NCc1nccn1Cc1ccccc1` (stereo not given), with -0.566%; and `Cc1cccc(N2CCN(C(=O)CNCCn3cc(C)cn3)CC2)c1`, with -4.92%. For `COc1c(CNCC(=O)N2CCN(C)CC2)c(C(C)C)nn1C` the value was -12.4%; for `Cc1nn(C)c2nc(N3CCCCC3c3nccs3)sc12` (stereo not given), 5.6%; for `Cc1ccccc1C(CC(=O)N1CCc2sccc2C1)NC(N)=O` (stereo not given), 11.7%. For `Cc1ccc(CN(CCN(C)C)Cc2c(C)nc3sccn23)o1` the value was 14.3%; for `Cc1cc(C2CCCN(Cc3nc(Cc4ccccc4)no3)C2)n[nH]1` (stereo not given), 3.74%. For the compound `CC(=O)c1ccc(-c2cnn(CC(=O)Nc3cc(C)nn3C)c2)nc1`, the Percent Effect turned out to be 0.263%. For `CCc1ccc2nc(-c3cnn(C)c3)cc(C(=O)N3CCOCC3)c2c1` the value was 8.54%. Then `CC(c1ccc(F)cc1F)N1CCN(CCC(=O)O)CC1` (stereo not given), with 8.21%; and `Cc1nn(C)c(C)c1-c1ccc(=O)n(C(C)C(=O)NCc2ccco2)n1` (stereo not given), with 17.2%; and `O=C(CCC(=O)N1CCNC(=O)C1c1cccc(F)c1)NC1CCCC1` (stereo not given), with -9.49%. Turning to `CCc1nn(C)c(Cl)c1CN1CCCC2(C1)CN(C)C(=O)O2` (stereo not given), the Percent Effect was 5.15%. Turning to `COCCCN1CCN(C(=O)C(c2cccc(F)c2)N(C)C)CC1` (stereo not given), the Percent Effect is -3.6%.

Regarding `Cc1cc(NC(=O)Cn2ccc(=O)c3ccccc32)[nH]n1`, the Percent Effect is -3.42%. For `C[C@@H]1CN(Cc2nc(C(N)=O)no2)CC[C@@]1(O)C1CC1` the value was 0.276%.

(Values after ChEMBL document CHEMBL3988442, “University of Dundee, Small-Polar-MMV Screening Library” (2021).)
